# Measurements as given in PubChem BioAssay (NCATS).
# Results filed as inconclusive are left out. The source made the active and inactive calls. Unless noted, the call rests on the fitted dose curve; in most records, active means well fitted curve in the direction sought with a large enough effect; inconclusive means small, poorly fitted or top-dose-only effect, or another doubt; inactive means no such curve, though single readings can be large; an effect the other way counts as inactive or inconclusive.
# Experiments:
# [1] = target: Catechol O-methyltransferase (Homo sapiens) (UniProt P21964); experiment: Confirmatory Screen for Target Class Profiling of Small Molecule Inhibitors of Methyltransferases (AID 1745852; calls by dose curve; on activity change, negative = inhibition: on the % scale 0 is the no-effect control and ±100 the full control effect); conditions: MTase-Glo luminescence, SAH detection, recombinant enzyme; measured here: COMT max response; stronger effect = lower value
# Chain of Catechol O-methyltransferase (Homo sapiens) (P21964 whole entry, looked up): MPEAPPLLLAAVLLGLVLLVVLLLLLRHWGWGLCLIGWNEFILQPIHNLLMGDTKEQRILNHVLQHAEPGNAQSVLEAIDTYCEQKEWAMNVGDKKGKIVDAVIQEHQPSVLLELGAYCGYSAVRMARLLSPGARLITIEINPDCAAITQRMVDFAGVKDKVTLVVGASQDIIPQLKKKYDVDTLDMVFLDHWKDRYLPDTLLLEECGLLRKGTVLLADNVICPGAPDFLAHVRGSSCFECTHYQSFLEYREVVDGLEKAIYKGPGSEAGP
# [2] = target: Guanidinoacetate N-methyltransferase (Homo sapiens) (UniProt Q14353); experiment: as above; conditions: MTase-Glo luminescence, SAH detection, recombinant enzyme; activity change, negative = inhibition: at 57.3 µM (top of the series) unless noted; series mostly up to 57.3 µM
# [3] = target: Nicotinamide N-methyltransferase (Homo sapiens) (UniProt P40261); experiment: as above; conditions: MTase-Glo luminescence, SAH detection, recombinant enzyme; measured here: NNMT max response; stronger effect = lower value
# Chain of Nicotinamide N-methyltransferase (Homo sapiens) (P40261 whole entry, looked up): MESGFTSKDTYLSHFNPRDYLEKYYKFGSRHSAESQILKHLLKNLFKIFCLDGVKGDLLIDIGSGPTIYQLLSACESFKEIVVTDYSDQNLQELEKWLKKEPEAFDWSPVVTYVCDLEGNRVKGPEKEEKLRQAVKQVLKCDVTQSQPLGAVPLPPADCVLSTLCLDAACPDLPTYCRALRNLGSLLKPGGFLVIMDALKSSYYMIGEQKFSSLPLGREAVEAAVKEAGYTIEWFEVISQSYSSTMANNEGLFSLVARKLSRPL
# [4] = target: Phenylethanolamine N-methyltransferase (Homo sapiens) (UniProt P11086); experiment: as above; conditions: MTase-Glo luminescence, SAH detection, recombinant enzyme; measured here: PNMT max response; stronger effect = lower value
# Chain of Phenylethanolamine N-methyltransferase (Homo sapiens) (P11086 whole entry, looked up): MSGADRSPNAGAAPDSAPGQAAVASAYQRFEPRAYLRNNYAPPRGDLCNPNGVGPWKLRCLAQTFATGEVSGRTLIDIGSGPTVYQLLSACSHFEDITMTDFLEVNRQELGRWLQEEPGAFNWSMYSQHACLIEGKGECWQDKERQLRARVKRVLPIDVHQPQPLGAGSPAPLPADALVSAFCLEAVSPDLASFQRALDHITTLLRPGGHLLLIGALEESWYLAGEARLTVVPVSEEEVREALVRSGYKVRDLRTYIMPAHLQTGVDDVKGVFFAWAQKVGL
# [5] = Counterscreen for APE1 Inhibitors: Fluorescent Dye Displacement Validation Assay (AID 1707); conditions: fluorescent dye displacement from DNA; series mostly up to 57.1 µM;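 further: plate controls were ThO with dsDNA and no compound for no effect and ThO without dsDNA for full effect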
# Summary of the method: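 Thiazole Orange displacement from dsDNA: 250 nM ThO with 50 nM TAMRA-labelled abasic-site (tetrahydrofuran) duplex in 50 mM Tris-HCl pH7.5, 50mM NaCl, 2 mM MgCl2, 0.01% Tween-20. Loss of endpoint fluorescence (ex 480 nm, em 540 nm) flags DNA binders.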
# [6] = qHTS for differential inhibitors of proliferation of Plasmodium falciparum line Dd2 (AID 1882); conditions: Potency: Plasmodium falciparum Dd2 proliferation inhibition; series mostly up to 28.7 µM;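 further: plate controls were DMSO vehicle for no effect and 0.29 µM artemisinin for full effect; nearly all actives have a fitted effect of over 65% in size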
# Summary of the method: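 Dd2-infected erythrocytes (0.3% parasitemia, 2.5% hematocrit final) incubated with compound 72 h at 37 C, 5% CO2; lysed with saponin/Triton buffer containing SYBR Green I, incubated overnight in the dark, then read by fluorescence (485/535 nm). Normalized to 0.29 uM artemisinin and DMSO.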
# [7] = qHTS for differential inhibitors of proliferation of Plasmodium falciparum line W2 (AID 1883); conditions: Potency: Plasmodium falciparum W2 proliferation inhibition; series mostly up to 28.7 µM;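 further: potency means the concentration at half of the fitted maximal effect; parasites grown with compound for 72 h before lysis and staining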
# [8] = qHTS for differential inhibitors of proliferation of Plasmodium falciparum line HB3 (AID 1886); conditions: Potency: Plasmodium falciparum HB3 proliferation inhibition; series mostly up to 28.7 µM;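 further: parasites grown with compound for 72 h before SYBR Green readout; plate controls were vehicle for no effect and reference inhibitor for full effect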
# [9] = qHTS Assay for Modulators of Human Peripheral Myelin Protein 22 (PMP22) Expression/Activity (AID 1967; active means well fitted curve in the direction sought with a large enough effect in the signal ratio; the % refers to the signal ratio;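 further: 0% = untreated cells and 100% end not stated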); conditions: Cell-based PMP22 reporter, dual-color luciferase ratio, 0% = compound-free control cells, mouse Pmp22 promoter in mouse Schwann cells; series mostly up to 115 µM
# Summary of the method: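 Engineered MSC80 cells, Pmp22-promoter green and EF-alpha red luciferase reporters; 24h compound treatment at 37 °C. Concentration-response fits on green, red and ratio signals, each overlap-corrected, with %Activity normalized to untreated wells.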
# [10] = target: ATP-dependent DNA helicase Q1 (Homo sapiens) (UniProt P46063); experiment: qHTS Validation Assay for Inhibitors of RecQ-Like Dna Helicase 1 (RECQ1) (AID 2353); conditions: recombinant RECQ1 helicase DNA unwinding assay; series mostly up to 25.6 µM;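 further: plate controls were DMSO vehicle for no effect and enzyme-free control for full effect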
# Chain of ATP-dependent DNA helicase Q1 (Homo sapiens) (P46063 whole entry, looked up): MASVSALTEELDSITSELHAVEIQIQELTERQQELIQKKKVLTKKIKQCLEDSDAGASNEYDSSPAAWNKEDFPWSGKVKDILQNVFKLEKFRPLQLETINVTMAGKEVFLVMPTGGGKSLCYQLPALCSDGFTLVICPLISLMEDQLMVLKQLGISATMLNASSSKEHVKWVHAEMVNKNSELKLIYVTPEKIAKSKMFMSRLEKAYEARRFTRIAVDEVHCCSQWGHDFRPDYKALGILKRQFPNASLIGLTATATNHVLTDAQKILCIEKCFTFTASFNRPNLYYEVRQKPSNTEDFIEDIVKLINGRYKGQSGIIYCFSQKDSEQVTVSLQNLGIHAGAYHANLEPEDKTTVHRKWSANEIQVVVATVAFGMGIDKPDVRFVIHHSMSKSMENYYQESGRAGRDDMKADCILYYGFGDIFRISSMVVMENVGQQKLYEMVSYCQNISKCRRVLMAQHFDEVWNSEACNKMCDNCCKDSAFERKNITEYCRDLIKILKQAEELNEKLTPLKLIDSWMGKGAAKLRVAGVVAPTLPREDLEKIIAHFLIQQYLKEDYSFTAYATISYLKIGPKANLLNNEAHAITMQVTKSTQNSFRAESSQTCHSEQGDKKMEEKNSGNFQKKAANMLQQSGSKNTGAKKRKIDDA
# Summary of the method: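 50 nM RECQ1T1 preincubated 15 min with compound in Tris pH 8.0 buffer with MgCl2, DTT, Tween-20 and 2.5 ug/ml poly(dI-dC); started with 200 nM TAMRA/BHQ-2 forked duplex and 2 mM ATP. Unwinding read as fluorescence (525/598 nm), two reads 2 h apart.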
# [11] = Validation screen for small molecules that induce DNA re-replication in MCF 10A normal breast cells (AID 463097); conditions: MCF 10A cells, DNA re-replication phenotype imaging; series mostly up to 46.1 µM; further: 0% is about no effect; nearly all actives have a fitted effect of over 60% in size
# Summary of the method: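 Following 48 hr compound incubation (37 C, 5% CO2), MCF 10A cells receive Hoechst for 40 min at 37 C. Nuclei are then scanned (excitation 405 nm, emission 500-530 nm) for total fluorescence intensity.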
# [12] = Quantitative high throughput screen for delayed death inhibitors of the malarial parasite plastid, 48 hour incubation (AID 488752); conditions: Plasmodium falciparum growth; series mostly up to 28.7 µM; further: on the % scale 0 is the no-effect control and ±100 the full control effect; nearly all actives have a fitted effect of over 65% in size
# Summary of the method: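 Readout is firefly luciferase luminescence from a reporter integrated into the parasite genome, with lower signal taken as inhibited growth. Infected red cells (0.1% parasitemia, 2% hematocrit final) are cultured with compound for one 48 h cycle at 37 C.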
# [13] = target: M-phase phosphoprotein 8 (Homo sapiens) (UniProt Q99549); experiment: qHTS Validation Assay for Inhibitors for MPP8 Chromodomain Interactions with Methylated Histone Tails (AID 488949); conditions: AlphaScreen MPP8 binding to H3K9me3 peptide; series mostly up to 114 µM;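 further: 50 nM MPP8 with 50 nM peptide preformed then compounds added for 30 min; AlphaScreen signal from MPP8 chromodomain bound to biotinylated H3K9me3 peptide; top concentration of the series differs between compounds; on the % scale 0 is the no-effect control and ±100 the full control effect; nearly all actives have a fitted effect of over 55% in size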
# Chain of M-phase phosphoprotein 8 (Homo sapiens) (Q99549 whole entry, looked up): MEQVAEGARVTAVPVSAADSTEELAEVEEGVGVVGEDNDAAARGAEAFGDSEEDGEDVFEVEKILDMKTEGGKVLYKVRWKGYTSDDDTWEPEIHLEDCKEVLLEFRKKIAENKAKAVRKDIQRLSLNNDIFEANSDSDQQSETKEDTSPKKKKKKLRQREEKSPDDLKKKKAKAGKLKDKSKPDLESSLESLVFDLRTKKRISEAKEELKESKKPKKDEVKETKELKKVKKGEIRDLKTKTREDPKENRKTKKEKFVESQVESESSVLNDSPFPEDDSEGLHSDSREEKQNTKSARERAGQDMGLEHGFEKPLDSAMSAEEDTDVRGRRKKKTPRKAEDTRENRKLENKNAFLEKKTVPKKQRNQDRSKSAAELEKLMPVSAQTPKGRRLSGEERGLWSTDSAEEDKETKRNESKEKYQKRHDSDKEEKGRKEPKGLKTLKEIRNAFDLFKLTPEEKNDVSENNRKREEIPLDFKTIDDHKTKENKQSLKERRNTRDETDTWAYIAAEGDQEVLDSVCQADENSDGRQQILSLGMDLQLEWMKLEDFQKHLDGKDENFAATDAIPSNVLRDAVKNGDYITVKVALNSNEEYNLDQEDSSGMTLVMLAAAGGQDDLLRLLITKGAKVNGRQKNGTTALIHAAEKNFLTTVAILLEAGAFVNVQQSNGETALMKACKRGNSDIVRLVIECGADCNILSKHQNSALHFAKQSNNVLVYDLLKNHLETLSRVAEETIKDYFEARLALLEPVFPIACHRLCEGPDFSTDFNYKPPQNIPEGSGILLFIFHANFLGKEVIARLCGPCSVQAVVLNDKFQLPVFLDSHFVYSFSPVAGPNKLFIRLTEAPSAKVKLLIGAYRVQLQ
# Summary of the method: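 Chemiluminescent proximity assay: histidine-tag capture via nickel acceptor beads, biotin peptide via streptavidin donor beads. Protein and peptide each at 50 nM, pH 7.4, with 30 min incubations at room temperature for complex formation, compound exposure and bead binding.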
# [14] = target: Thyrotropin receptor (Homo sapiens) (UniProt P16473); experiment: qHTS Assay for Antagonists of the Thyroid Stimulating Hormone Receptor (AID 488980); conditions: TSHR-expressing cells, cAMP antagonist read-out; series mostly up to 57.5 µM; further: 0% is about no effect
# Chain of Thyrotropin receptor (Homo sapiens) (P16473 whole entry, looked up): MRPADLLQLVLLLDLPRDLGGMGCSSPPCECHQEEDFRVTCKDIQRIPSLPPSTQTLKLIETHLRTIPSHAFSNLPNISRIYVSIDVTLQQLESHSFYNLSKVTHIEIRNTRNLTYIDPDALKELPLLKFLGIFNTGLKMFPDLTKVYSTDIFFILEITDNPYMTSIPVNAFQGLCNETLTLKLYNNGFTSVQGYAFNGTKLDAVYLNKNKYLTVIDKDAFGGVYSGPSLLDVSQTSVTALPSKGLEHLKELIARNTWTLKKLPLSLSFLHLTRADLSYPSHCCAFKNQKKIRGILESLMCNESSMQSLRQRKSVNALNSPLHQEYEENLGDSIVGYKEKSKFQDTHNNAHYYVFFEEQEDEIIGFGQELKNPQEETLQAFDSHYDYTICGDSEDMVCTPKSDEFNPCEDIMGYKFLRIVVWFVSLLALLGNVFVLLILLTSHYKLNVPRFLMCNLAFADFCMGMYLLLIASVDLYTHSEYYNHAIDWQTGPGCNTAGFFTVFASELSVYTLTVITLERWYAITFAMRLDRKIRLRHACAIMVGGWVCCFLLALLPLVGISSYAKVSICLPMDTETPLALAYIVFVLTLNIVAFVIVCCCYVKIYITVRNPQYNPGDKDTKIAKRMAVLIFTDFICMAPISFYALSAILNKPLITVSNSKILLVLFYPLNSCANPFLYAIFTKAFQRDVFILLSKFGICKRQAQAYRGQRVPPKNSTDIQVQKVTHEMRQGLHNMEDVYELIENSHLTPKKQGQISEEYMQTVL
# Summary of the method: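 Inhibition of TSH-stimulated cAMP accumulation was quantified by homogeneous time-resolved FRET in TSHR-transfected HEK293 cells. Agonist: TSH, 4 nM final (EC80).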
# [15] = target: Galactokinase (Homo sapiens) (UniProt P51570); experiment: qHTS Validation Assay for Inhibitors of Human Galactokinase (GALK) (AID 493189); conditions: purified human GALK enzyme activity, qHTS 7-point titration; series mostly up to 57.5 µM; further: 0% is about no effect
# Chain of Galactokinase (Homo sapiens) (P51570 whole entry, looked up): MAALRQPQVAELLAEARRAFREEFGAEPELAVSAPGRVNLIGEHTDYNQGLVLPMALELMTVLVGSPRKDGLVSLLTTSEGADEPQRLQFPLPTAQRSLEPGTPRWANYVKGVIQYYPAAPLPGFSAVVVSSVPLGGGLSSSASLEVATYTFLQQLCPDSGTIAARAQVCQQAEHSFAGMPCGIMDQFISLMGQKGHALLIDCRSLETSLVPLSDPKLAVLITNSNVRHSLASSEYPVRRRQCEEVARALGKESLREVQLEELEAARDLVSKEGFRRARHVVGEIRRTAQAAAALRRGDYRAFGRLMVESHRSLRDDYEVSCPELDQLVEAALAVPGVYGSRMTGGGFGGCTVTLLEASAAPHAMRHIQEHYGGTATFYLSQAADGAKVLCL
# Summary of the method: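 Enzyme activity is inferred from ATP consumption: human GALK phosphorylates galactose (100 uM) using 35 uM ATP for 1 h at room temperature, and luciferase-based Kinase-Glo Plus reports unconsumed ATP.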
# [16] = Validation screen for small molecules that induce DNA re-replication in SW480 colon adenocarcinoma cells (AID 504364); conditions: DNA re-replication phenotype (high-content imaging); series mostly up to 46.1 µM; further: 0% is about no effect
# Summary of the method: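 250 cells/well; compound pinned in; 48 hr, 37 C, 5% CO2; Hoechst added, 40 min; nuclear fluorescence imaged, 405 ex / 500-530 em; re-replication scored as increase in high-intensity nuclei.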
# [17] = target: Voltage-gated inwardly rectifying potassium channel KCNH2 (Homo sapiens) (UniProt Q12809); experiment: qHTS Assay for Small Molecule Inhibitors of the Human hERG Channel Activity (AID 588834); conditions: U2OS BacMam hERG, FluxOR thallium flux fluorescence; series mostly up to 92.2 µM;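 further: top concentration of the series differs between compounds; on the % scale 0 is the no-effect control and ±100 the full control effect; lower thallium flux fluorescence means stronger hERG block; nearly all actives have a fitted effect of over 50% in size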
# Chain of Voltage-gated inwardly rectifying potassium channel KCNH2 (Homo sapiens) (Q12809 whole entry, looked up): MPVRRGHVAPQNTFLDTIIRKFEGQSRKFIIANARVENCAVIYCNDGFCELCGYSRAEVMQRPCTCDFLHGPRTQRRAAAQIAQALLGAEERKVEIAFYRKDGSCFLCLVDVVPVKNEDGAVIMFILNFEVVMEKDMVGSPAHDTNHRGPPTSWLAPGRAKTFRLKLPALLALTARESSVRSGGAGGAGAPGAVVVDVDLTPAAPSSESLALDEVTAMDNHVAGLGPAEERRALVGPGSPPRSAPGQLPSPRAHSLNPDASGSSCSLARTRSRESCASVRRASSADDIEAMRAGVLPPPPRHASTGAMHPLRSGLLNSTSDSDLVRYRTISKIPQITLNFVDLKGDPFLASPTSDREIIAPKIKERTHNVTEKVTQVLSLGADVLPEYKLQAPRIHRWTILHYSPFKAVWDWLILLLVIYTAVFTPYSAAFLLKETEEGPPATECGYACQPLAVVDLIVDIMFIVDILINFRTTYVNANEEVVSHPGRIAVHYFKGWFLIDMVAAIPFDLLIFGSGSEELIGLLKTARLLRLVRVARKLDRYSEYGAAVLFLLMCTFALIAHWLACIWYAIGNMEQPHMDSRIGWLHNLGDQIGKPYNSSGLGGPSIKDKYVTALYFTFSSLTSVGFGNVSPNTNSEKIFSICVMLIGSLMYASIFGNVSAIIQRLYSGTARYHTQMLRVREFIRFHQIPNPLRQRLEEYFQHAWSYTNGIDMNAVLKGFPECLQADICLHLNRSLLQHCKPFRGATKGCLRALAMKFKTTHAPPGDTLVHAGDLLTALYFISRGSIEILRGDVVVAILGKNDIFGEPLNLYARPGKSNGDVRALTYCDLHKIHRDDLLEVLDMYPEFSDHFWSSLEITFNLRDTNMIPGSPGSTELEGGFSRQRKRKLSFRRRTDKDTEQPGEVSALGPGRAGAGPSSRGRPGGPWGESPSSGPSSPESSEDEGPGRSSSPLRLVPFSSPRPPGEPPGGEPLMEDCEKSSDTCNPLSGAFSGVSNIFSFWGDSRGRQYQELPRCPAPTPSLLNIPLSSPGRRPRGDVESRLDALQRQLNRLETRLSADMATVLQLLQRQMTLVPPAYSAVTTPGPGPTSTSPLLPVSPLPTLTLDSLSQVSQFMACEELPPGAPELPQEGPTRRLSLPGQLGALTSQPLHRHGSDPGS
# Summary of the method: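 Blockade is seen as reduced FluxOR thallium-flux fluorescence in U2OS cells expressing hERG from a BacMam construct, in Opti-MEM with 2% FCS. Concentration-response data fitted to the Hill equation for AC50.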
smiles,measurement,setting,value
COc1ccc(S(=O)(=O)NC[C@H]2Cn3c(-c4ccc(Cl)cc4)cnc3CO2)cc1,activity,[1],-8.66%
same,"activity change, negative = inhibition",[2],-2.1% [at 85.7 µM]
same,activity,[3],-23.7%
same,activity,[4],-17.1%
CN1CCN(c2ncnc3sc4c(c23)CCNC4)CC1,activity,[1],-1.43%
same,"activity change, negative = inhibition",[2],0.536%
same,activity,[3],-71.2%
same,activity,[4],-15%
C[C@]12C[C@H](O)C3[C@@H](CCC4=CC(=O)CC[C@@]43C)[C@@H]1CC[C@@H]2C(=O)CO (stereo partly drawn),outcome,[5],inactive
same,Potency,[6],inactive
same,Potency,[7],11.2 µM (active)
same,Potency,[8],inactive
same,outcome,[9],inactive
same,outcome,[10],inactive
same,Potency,[11],inactive
same,Potency,[12],inactive
same,Potency,[13],inactive
same,outcome,[14],inactive
same,outcome,[15],inactive
same,Potency,[16],inactive
same,Potency,[17],inactive
Cn1cc2c3c(cccc31)CN(C(=O)c1ccccc1F)CC2,activity,[1],-1.46%
same,"activity change, negative = inhibition",[2],8.53%
same,activity,[3],-50.7%
same,activity,[4],-0.857%
CC(C)CCn1c(=O)c2ccccc2n2c(CCC(=O)N3CCN(c4ccc(F)cc4)CC3)nnc12,activity,[1],1.78%
same,"activity change, negative = inhibition",[2],0%
same,activity,[3],-61.2%
same,activity,[4],-6.79%
Cc1ccc2nc(CN(C)C(=O)C3CCC(=O)N(C4CCCCCC4)C3)[nH]c2c1 (stereo not drawn),activity,[1],-3.1%
same,"activity change, negative = inhibition",[2],-4.65%
same,activity,[3],-9.1%
same,activity,[4],-9.49%
